A number with no mark means an inactive call. The source made the active and inactive calls.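 How the source made its calls: active means two or more serine hydrolases at least half inhibited, plus every target band half blocked in a general-probe test; inactive means under two enzymes half blocked, or any target band not.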
Assay: general off-target profile by competitive ABPP – fluorescence, gel-based ABPP, powder samples, selectivity assay for PAFAH2 inhibitor project, late-stage follow-up (AID 504527)
Settings: BW5147 murine T-cell proteome, FP-Rh fluorescence, competitor test compound, probe FP-Rh, at 20 µM, hits give high values

Structure (SMILES) | number of serine hydrolases inhibited >=50%
C#CCOCCOCCOCCN(Cc1ccccc1)C(=O)n1nc2cccnc2n1 | 7 (active)
C#CCOCCOCCOCCN(Cc1ccccc1)C(=O)n1ncc(-c2ccccc2)n1 | 8 (active)
C#CCOCCOCCOCCN(Cc1ccccc1)C(=O)n1ccnc1 | 0
C#CCOCCOCCOCCN(Cc1ccccc1)C(=O)Oc1ccc([N+](=O)[O-])cc1 | 1
C#CCOCCOCCOCCN(Cc1ccccc1)C(=O)n1nccn1 | 5 (active)

— PubChem BioAssay AID504527 (The Scripps Research Institute Molecular Screening Center, 2011)
